From PubChem BioAssay AID485317 (Broad Institute, 2010)
Among all 290,000 compounds or so, about 11,000 (3.8%) were called active.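 The calls were made as follows: active = mean replicate inhibition above about 79%, with every replicate also reaching it (limit read from the data); inconclusive = only one of the two criteria met; inactive = mean below limit and not every replicate reaching it.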 Shown is part of a subset that was picked to be rich in actives.

biological target: FAD-linked sulfhydryl oxidase ALR (Homo sapiens) (UniProt P55789); experiment: ALR-catalysed DTT oxidation blockers – biochemical, H2O2 detection, HRP-luminol luminescence, single point, primary screen (AID 485317); conditions: purified ALR, active compounds read high, concentration not given here
Sequence (P55789 whole entry, looked up): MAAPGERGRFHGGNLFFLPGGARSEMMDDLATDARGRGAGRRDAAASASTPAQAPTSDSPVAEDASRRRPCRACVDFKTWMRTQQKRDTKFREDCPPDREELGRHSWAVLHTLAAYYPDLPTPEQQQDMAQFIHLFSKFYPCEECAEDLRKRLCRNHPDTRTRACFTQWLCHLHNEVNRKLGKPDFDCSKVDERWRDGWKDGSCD

inhibition, inactive:
CCOC(=O)c1c(NC(=O)CCC(=O)NCc2ccco2)sc2c1CCCC2 3.61%
Cc1ccc(S(=O)(=O)N2CCN(C(=O)Cn3c(=O)cnc4ccccc43)CC2)c(C)c1 -23.6%
O=C(Nc1ccc(C(F)(F)F)cc1)c1cccc(-n2cnnn2)c1 -5.63%
COc1ccc(C(=O)C2CCCN(C(=O)c3ccc(OC)o3)C2)c(C)c1 (stereo not given) -4%
CC(C)c1ccc(/C=C/C(=O)NCCCN2CCOCC2)cc1 3.5%
COc1ccc(NC(=O)C(=O)NCC(c2ccco2)N2CCc3ccccc3C2)cc1 (stereo not given) -1.35%
Cc1ccc(S(=O)(=O)NCCC(=O)NCc2ccc(Cl)cc2)cc1C -3.37%
CCCc1ccc(C(=O)COC(=O)CN2C(=O)NC3(CCCCC3C)C2=O)cc1 (stereo not given) -2.13%
O=C(NCc1ccc(Cl)cc1)C(=O)NCC1CCCN1S(=O)(=O)c1cccs1 (stereo not given) -0.71%
COc1cccc(OC)c1C(=O)Nc1sc2c(c1C(N)=O)CCCC2 -6.93%
Cc1ccc(OCC(=O)Nc2ccccc2C(=O)NC2CC2)cc1 -2.04%
O=C(NCc1cccc(Cl)c1)C1CCC(=O)N(C2CC2)C1 (stereo not given) -4.45%
COc1ccc(-c2csc(NC(=O)COC(=O)c3ccc(Br)o3)n2)cc1 53.6%
CCc1ccc(/C=C2\SC(N3CCOCC3)=NC2=O)cc1 -8.77%
O=C(NCCC1CCCCN1S(=O)(=O)c1ccc(F)cc1)C(=O)NC1CC1 (stereo not given) -2.2%
CN1C(=O)[C@H]2[C@@H](/C=C/c3ccccc3)N3C(=O)CN(Cc4ccc(-c5ccccc5)cc4)C(=O)[C@@]3(C)[C@H]2C1=O 3.57%
COc1cc2c(cc1/C=C1/NC(=O)N(c3ccccc3)C1=O)OCO2 -7.41%
O=C(Nc1ccn(Cc2ccccc2F)n1)c1ccc(COc2ccc(Cl)cc2Cl)o1 -9.12%
COc1ccc(C(=O)Nc2ccccc2C(=O)NCc2ccco2)cc1 -4.1%
CN(C)c1ccc(-n2cccc2/C=C2/SC(=Nc3ccc(F)cc3)NC2=O)cc1 -13.8%
Clc1ccc(-c2csc(-c3ccncc3)n2)cc1 -4.48%
COc1ccc(/C=C(\C#N)C(=O)OCC(=O)N(C)C2CCS(=O)(=O)C2)cc1 (stereo not given) 5.52%
Cc1cc(C)cc(NC(=O)CSCc2cnn(-c3ccccc3)c2-n2cccc2)c1 -4.84%
Cc1n[nH]c(=O)c2c(NC(=O)CSc3ccccc3F)oc(C)c12 1.87%
CCCn1c(C2CCCN2c2nc(-c3ccc(OC)cc3)cs2)nc2ccccc21 (stereo not given) -0.584%
Cc1ccc(C(=O)OCC(=O)N2CC(C)CC(C)C2)cc1S(=O)(=O)N1CCCCC1 (stereo not given) -62.3%
O=C(NCCc1ccc(F)cc1)c1ccc2nccnc2c1 -6.27%
Cc1ccc(S(=O)(=O)N2CCN(C(=O)COC(=O)CNC(=O)c3ccc(C(C)(C)C)cc3)CC2)c(C)c1 -8.74%
CC(=O)Nc1cccc(C(=O)OCC(=O)c2ccc3c(c2)OCO3)c1 -2.29%
CCNc1nc(N)nc(-c2cc(Cl)ccc2OC)n1 4.24%
CCCC(CNC(=O)COC(=O)C1=NNC(=O)CC1)c1ccc(Cl)cc1Cl (stereo not given) 0.0724%
O=C(COc1ccc2c3c(c(=O)oc2c1)CCCC3)NCC(O)c1ccccc1 (stereo not given) -0.0443%
Cc1ccccc1-n1c(C)cc(/C=C2\NC(=O)NC2=O)c1C -11.5%
Cc1cc(NC(=O)CCS(=O)(=O)c2ccc(F)cc2)no1 -5.46%
S=c1[nH]nc(CSCc2ccc(Cl)cc2Cl)n1-c1ccccc1 1.91%
CC(C)c1ccc(NC2CCCN(C(=O)c3ccncc3)C2)cc1 (stereo not given) 53.9%
Cc1cc(-c2cccs2)nc(-n2cccc2)n1 23.5%
O=C(CNC(=O)c1ccccc1F)OCC(=O)c1c[nH]c2ccccc12 -4.95%
Cc1cc(C(C)(C)C)cc(C)c1N -3.27%
O=C(CSCc1ccc([N+](=O)[O-])cc1)NCCSCc1ccccc1 -10.2%
CCN(CC)CCCSc1nc2ccccc2s1 -9.41%
O=C(Nc1cccc2c1CCCC2)c1ccc(F)cc1 -21.6%
Cc1ccc(S(=O)(=O)NCCNC(C)c2ccc(Br)cc2)cc1 (stereo not given) -1.35%
COc1ccc(S(=O)(=O)N(C)C[C@H]2Oc3c(NC(=O)Nc4ccc5c(c4)OCO5)cccc3C(=O)N([C@H](C)CO)C[C@@H]2C)cc1 -7.29%
Oc1ccc(/C=N/Nc2nc(-c3ccccc3F)nc3ccccc23)c(O)c1 6.31%
Cc1ccc(NC(=O)CSc2nc(CSc3ccc(C)cc3)cc(=O)[nH]2)cc1 6.9%
C=CCC[C@H](Cc1ccc(F)cc1)C(=O)OC[C@H](C)NC(=O)[C@H](CC=C)CC(=O)N(CCO)Cc1ccccc1 2.24%
COc1cc(/C=N/NC(=O)c2cc(C)n(-c3ccc(F)cc3)c2C)cc(OC)c1O 64%
COc1cccc(NC(=O)COC(=O)c2ccc3ccccc3n2)c1 -1.64%
O=C(COC(=O)c1cccc(Cl)c1)NC1CCCCCCC1 -2.57%
CC(=O)N1CCCc2cc(S(=O)(=O)CCC(=O)N3CCN(c4ccccc4)CC3)ccc21 61.3%
COc1ccc(CCNC(=O)CN2C(=O)COc3ccc(S(=O)(=O)N4CCCC4)cc32)cc1OC -1.92%
O=C(NC(=S)Nc1ccc(Br)cc1F)C1CCCCC1 -2.71%
CCc1ccc(NC(=O)CSc2nnc(-c3cnccn3)n2Cc2ccco2)cc1 29.4%
CCC(C)(C)NC(=O)C1c2ccccc2Oc2ccccc21 -6.09%
Cc1ccc(Cn2c(SCC(=O)N/N=C/c3ccccc3OCC(=O)O)nc3ccccc32)cc1 -5.09%
CCOC(=O)c1cc(C#N)c(N2CCCCC2)nc1-c1ccccc1 6.36%
N#Cc1ccc(CN2CCN(CC(=O)Nc3ccccc3C(=O)NC3CC3)CC2)cc1 -2.66%
CN(C(=O)Cn1nnc(-c2ccc(F)cc2)n1)C1CCS(=O)(=O)C1 (stereo not given) -4.28%
COc1ccc(Cl)cc1NS(=O)(=O)c1cccc(C(=O)NC2CCC(O)CC2)c1 (stereo not given) -6.32%
Cc1ccc(-n2c(-c3ccc(Cl)cc3)n[nH]c2=S)cc1 -1.26%
Cc1nnc(SCc2cccc(Cl)c2)n(N)c1=O -0.251%
COc1ccc(CNC(=O)C2CCCC2)cc1 -0.518%
COC(=O)C1=C(C)NC(=O)CC1c1ccccc1OC (stereo not given) -0.32%
Cc1ccc2nc(-c3ccncc3)cc(C(=O)Nc3ccncc3)c2c1 -3.42%
CCOc1ccc(Br)cc1S(=O)(=O)N1CCC(C(=O)O)CC1 -9.17%
CO[C@@H]1[C@@H](OC(N)=O)[C@@H](O)C(Oc2ccc3c(O)c(NC(=O)c4ccc(O)c(CC=C(C)C)c4)c(=O)oc3c2C)OC1(C)C (stereo not given in full) 1.83%
O=C(NCC1CC1)c1onc(CSc2ccccc2)c1C(=O)NCC1CC1 -11.1%
O=C(COC(=O)Cc1ccc([N+](=O)[O-])cc1)NC1CCCCCC1 3.75%
CC(=O)c1sc(NC(=O)CCN2C(=O)C3CC=CCC3C2=O)nc1-c1ccccc1 (stereo not given) 1.73%
CC(OC(=O)/C=C/c1ccccc1)C(=O)Nc1ccc(C(N)=O)cc1 (stereo not given) -4.35%
O=C(CCNC(=O)c1ccc(Cl)cc1)NC1CCCc2ccccc21 (stereo not given) -6.93%

inhibition, active:
CCn1c(SCC(=O)Nc2cc(C)c(Cl)cc2OC)nnc1-c1ccco1 98.5%
Oc1cc2c(cc1O)CN(C(=S)NCCc1ccc(Cl)cc1)CCC2 97.9%
N=C(N)SCc1cccc2ccccc12 99.3%
N#CCC(=O)N/N=C/c1ccc(SCC(=O)Nc2ccccc2)o1 93.3%
Cc1ccc(Sc2cc(C(=O)c3ccccc3C(=O)O)ccc2[N+](=O)[O-])cc1 97.5%
COc1ccccc1NC(=O)CSc1nc2sc3c(c2c(=O)n1-c1ccccc1)CCN(C)C3 99%
Cc1cc(=O)oc2cc(OCC3CC(c4ccccc4Cl)=NO3)ccc12 (stereo not given) 97.9%
O=C(CSc1nc(-c2ccccc2)cs1)Nc1cccc([N+](=O)[O-])c1 98%
COc1cccc(NC(=O)Cn2c3ccccc3c3nc4n(c(=O)c32)CCS4)c1 85.8%
C=CCc1cc(S(=O)(=O)c2ccc(O)c(CC=C)c2)ccc1O 87.7%
COC(=O)C(CC(=O)Nc1cc(C)ccc1C)Nc1ccccc1OC (stereo not given) 98.4%
N#Cc1c(-c2ccccc2)nc(SCc2ccc([N+](=O)[O-])cc2)[nH]c1=O 99.5%
COc1ccc(S(=O)(=O)/N=C2\C=C(NS(=O)(=O)c3ccccc3)C(=O)c3ccccc32)cc1 87.5%
CCc1nnc(NS(=O)(=O)c2ccc(NC(=O)c3cccc(OC(F)(F)C(F)F)c3)cc2)s1 88.3%
CN(C)c1ccc(-n2cccc2/C=N/n2cnnc2)cc1 98.6%
Cc1ccc(NNC(=O)C2CCC2)cc1C 98.5%
COc1ccccc1C(c1nnnn1CC1CCCO1)N1CCN(c2ccccc2)CC1 (stereo not given) 90.9%
CCC1CO/C(=C(\C(=C(Cl)Cl)N2CCOCC2)[N+](=O)[O-])N1 (stereo not given) 81%
